Test results taken from PubChem BioAssay (Tox21).
“And” between values parts separate entries of the source, which are not always exact repeats. Identical values can stand only once. Records with an inconclusive call do not appear. The source made the active and inactive calls. Calls come from the whole dose curve; as a rule, active = well fitted curve in the direction sought with a large enough effect in the repeat runs; inconclusive = weak or mixed curves; inactive = no such curve, though single readings can be large; an effect the other way counts as inactive or inconclusive.

Assays:
[1] = A CellTox Green Cytotoxicity Assay to monitor cytotoxicity in HEK293 cells - 40 hour (AID 1224871); note: nearly all actives have a fitted effect of over 45% in size
How it was run: (§1)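 Read-out: fluorescence of a cell-impermeant cyanine dye staining DNA of dead cells, proportional to cytotoxicity. HEK293, 600 cells/well with reagent, compound (23 nL DMSO) added after 5 h; reads at 0, 8, 16, 24, 32, 40 h.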

[2] = qHTS RealTime-Glo MT Cell Viability Assay in HEK293 cells - 16 hour (AID 1224872); note: top concentration of the series differs between compounds; nearly all actives have a fitted effect of over 50% in size
How it was run: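 HEK293 cells were seeded at 600 cells/well together with NanoLuc luciferase and cell-permeant prosubstrate, preincubated 5 h at 37 C/5% CO2, then given compound in DMSO by pintool. Luminescence from viable-cell prosubstrate reduction was read repeatedly over 40 h.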

[3] = qHTS RealTime-Glo MT Cell Viability Assay in HepG2 cells - 8 hour (AID 1224873); note: nearly all actives have a fitted effect of over 55% in size
How it was run: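 Real-time viability: cells seeded at 600 per well together with NanoLuc and cell-permeant prosubstrate, compounds added after 5 h incubation. Luminescence tracked at 0, 8, 16, 24, 32 and 40 h of exposure.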

[4] = qHTS RealTime-Glo MT Cell Viability Assay in HEK293 cells - 40 hour (AID 1224874); settings: RealTime-Glo luminescence; max response: hits give low values; note: nearly all actives have a fitted effect of over 50% in size
How it was run: (§2)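 Luminescence readout at each listed time point; HEK293, 600 cells/well, RealTime-Glo MT reagent added with cells; compounds pinned (23 nL in DMSO) after 5 h at 37 C; continuous culture at 37 C.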

[5] = A CellTox Green Cytotoxicity Assay to monitor cytotoxicity in HEK293 cells - 24 hour (AID 1224875); note: series mostly up to about 77 µM; nearly all actives have a fitted effect of over 45% in size
How it was run: as §1

[6] = A CellTox Green Cytotoxicity Assay to monitor cytotoxicity in HepG2 cells - 16 hour (AID 1224876); note: nearly all actives have a fitted effect of over 45% in size
How it was run: (§3)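 HepG2, 600 cells/well premixed w/ CellTox Green; 5 h settle, 37 C/5% CO2; pintool cpd add (DMSO); 37 C, 40 h; fluorescence read at 0, 8, 16, 24, 32, 40 h.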

[7] = qHTS RealTime-Glo MT Cell Viability Assay in HepG2 cells - 32 hour (AID 1224877); note: nearly all actives have a fitted effect of over 55% in size
How it was run: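 HepG2 cells were seeded at 600 cells/well together with NanoLuc luciferase and a cell-permeant prosubstrate, preincubated 5 h at 37 C/5% CO2, then pin-dosed with compounds in DMSO. Nonlytic luminescence from viable cells was read at each time point.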

[8] = A CellTox Green Cytotoxicity Assay to monitor cytotoxicity in HepG2 cells - 24 hour (AID 1224878); note: nearly all actives have a fitted effect of over 45% in size
How it was run: as §3

[9] = A CellTox Green Cytotoxicity Assay to monitor cytotoxicity in HepG2 cells - 40 hour (AID 1224879); note: nearly all actives have a fitted effect of over 40% in size
How it was run: as §3

[10] = qHTS RealTime-Glo MT Cell Viability Assay in HEK293 cells - 0 hour (AID 1224880)
How it was run: as §2
% is set by controls: 0 for no effect and ±100 for the full control effect.

OCCSSCCO
inactive: Potency [1] | Potency [2] | Potency [3] | max response [4] 3.99% | Potency [5] | Potency [6] | Potency [7] | Potency [8] | Potency [9] | outcome [10]

CCCCCCCCCCCCCCCl
inactive: Potency [1] | Potency [2] | Potency [3] | max response [4] 1.34% | Potency [5] | Potency [6] | Potency [7] | Potency [8] | Potency [9] | outcome [10]

CCc1ccccc1N
inactive: Potency [1] | Potency [2] | Potency [3] | max response [4] 1.07% | Potency [5] | Potency [6] | Potency [7] | Potency [8] | Potency [9] | outcome [10]

CC(C)(C)NCC(O)c1ccccc1Cl (stereo not given)
inactive: Potency [1] | Potency [2] | Potency [3] | max response [4] 4.08% | Potency [5] | Potency [6] | Potency [7] | Potency [8] | Potency [9] | outcome [10]

C1CS1
inactive: Potency [1] | Potency [2] | Potency [3] | max response [4] 12% | Potency [5] | Potency [6] | Potency [7] | Potency [8] | Potency [9] | outcome [10]

COc1cc(CC#N)cc(OC)c1OC
inactive: Potency [1] | Potency [2] | Potency [3] | max response [4] 0.767% | Potency [5] | Potency [6] | Potency [7] | Potency [8] | Potency [9] | outcome [10]

O=C1CC[C@@]2(O)[C@H]3Cc4ccc(O)c5c4[C@@]2(CCN3CC2CC2)[C@H]1O5
inactive: Potency [1] | Potency [2] | Potency [3] | max response [4] 3.94% | Potency [5] | Potency [6] | Potency [7] | Potency [8] | Potency [9] | outcome [10]

CCOP(=S)(OCC)Oc1ccc(S(C)=O)cc1 (stereo not given)
inactive: Potency [1] | Potency [2] | Potency [3] | max response [4] 6.56% | Potency [5] | Potency [6] | Potency [7] | Potency [8] | Potency [9] | outcome [10]

NC(=O)CF
inactive: Potency [1] | Potency [2] | Potency [3] | max response [4] -4.69% | Potency [5] | Potency [6] | Potency [7] | Potency [8] | Potency [9] | outcome [10]

Clc1ccccc1
inactive: Potency [1] | Potency [2] | Potency [3] | max response [4] -1.5% | Potency [5] | Potency [6] | Potency [7] | Potency [8] | Potency [9] | outcome [10]

CC(C)(C)NCC(O)c1cc(Cl)c(N)c(C(F)(F)F)c1 (stereo not given)
inactive: Potency [1] | Potency [2] | Potency [3] | max response [4] 3.67% | Potency [5] | Potency [6] | Potency [7] | Potency [8] | Potency [9] | outcome [10]

CCCN(CCC)c1c([N+](=O)[O-])cc(C(C)C)cc1[N+](=O)[O-]
inactive: Potency [1] | Potency [2] | Potency [3] | max response [4] 9.58% | Potency [5] | Potency [6] | Potency [7] | Potency [8] | Potency [9] | outcome [10]

CC(C)OC(=O)Cc1ccccc1
inactive: Potency [1] | Potency [2] | Potency [3] | max response [4] 5.49% | Potency [5] | Potency [6] | Potency [7] | Potency [8] | Potency [9] | outcome [10]

OC[P+](CO)(CO)CO
inactive: Potency [1] | Potency [2] | Potency [3] | max response [4] 5.15% and -10.7% | Potency [5] | Potency [6] | Potency [7] | Potency [8] | Potency [9] | outcome [10]

CCOP(=S)(OCC)SCSc1cc(Cl)ccc1Cl
inactive: Potency [1] | Potency [2] | Potency [3] | max response [4] 0.23% | Potency [5] | Potency [6] | Potency [7] | Potency [8] | Potency [9] | outcome [10]

Cc1cnc(C2=NC(C)(C(C)C)C(=O)N2)c(C(=O)O)c1 (stereo not given)
inactive: Potency [1] | Potency [2] | Potency [3] | max response [4] 12.6% | Potency [5] | Potency [6] | Potency [7] | Potency [8] | Potency [9] | outcome [10]

CCCC(C)(COC(N)=O)COC(=O)NC(C)C (stereo not given)
inactive: Potency [1] | Potency [2] | Potency [3] | max response [4] -11.3% and 0.58% | Potency [5] | Potency [6] | Potency [7] | Potency [8] | Potency [9] | outcome [10]

CC(C)C1(C)N=C(c2ncccc2C(=O)O)NC1=O (stereo not given)
inactive: Potency [1] | Potency [2] | Potency [3] | max response [4] 1.4% | Potency [5] | Potency [6] | Potency [7] | Potency [8] | Potency [9] | outcome [10]

COC(=O)Cc1ccccc1
inactive: Potency [1] | Potency [2] | Potency [3] | max response [4] 7.1% | Potency [5] | Potency [6] | Potency [7] | Potency [8] | Potency [9] | outcome [10]

CC1(C)CC(=O)CC(C)(C)N1[O]
inactive: Potency [1] | Potency [2] | Potency [3] | max response [4] 2.69% | Potency [5] | Potency [6] | Potency [7] | Potency [8] | Potency [9] | outcome [10]

COC1CC(=C(c2cccs2)c2cccs2)C[N+](C)(C)C1 (stereo not given)
inactive: Potency [1] | Potency [2] | Potency [3] | max response [4] -21.7% | Potency [5] | Potency [6] | Potency [7] | Potency [8] | Potency [9] | outcome [10]
